Reference: PubChem BioAssay AID1878 (Sanford-Burnham Center for Chemical Genomics, 2009)
In all, about 1,000 compounds went through this assay and about 200 (20%) were called active. Not all results are given here. Measured potencies and affinities stand elsewhere. A number with no mark means an inactive call. No stated cut-off is given here; in the data, active means inhibition above about 55%; inactive means the rest.

What follows are molecules tested against Dual specificity protein phosphatase 3 (Homo sapiens) (UniProt P51452) (assay: VHR1 phosphatase inhibitors, biochemical (AID 1878)). Conditions: recombinant VHR phosphatase, fluorogenic substrate; at 13.3 µM; hits give high values.
Chain of Dual specificity protein phosphatase 3 (Homo sapiens) (P51452 whole entry, looked up): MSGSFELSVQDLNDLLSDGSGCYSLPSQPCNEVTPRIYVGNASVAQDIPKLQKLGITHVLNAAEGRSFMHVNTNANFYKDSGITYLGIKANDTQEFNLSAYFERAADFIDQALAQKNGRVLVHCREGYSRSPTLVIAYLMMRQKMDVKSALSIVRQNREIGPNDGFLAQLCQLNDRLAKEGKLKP

In the case of `CCOc1ccc(-n2c(SCC(=O)N3CCc4ccccc43)nnc2-c2c[nH]c3ccccc23)cc1`, the inhibition is reported as 83.6% (active).
For `COc1ccccc1CCNC(=O)c1cc(-c2ccncc2)nc2ccc(Br)cc12`, the inhibition was 70.1% (active).
`Cc1ccc2nc(-c3ccncc3)cc(C(=O)Nc3ccc(OC(F)F)cc3)c2c1` was tested, and the inhibition was 69.1% (active).
In the case of `O=C(Nc1ccncc1)c1cc(-c2ccccn2)nc2ccc(Br)cc12`, the inhibition is reported as 84.4% (active).
`Cc1ccc(NC(=O)CN2C(=O)S/C(=C/c3ccc(-c4cccc(C(=O)O)c4)o3)C2=O)cc1` was tested, and the inhibition was 93.9% (active).
With `Cc1ccc(NC(=O)CN2C(=O)S/C(=C\c3ccc(-c4cccc(C(=O)O)c4C)o3)C2=O)cc1C` the inhibition was 84.7% (active).
With `Cc1ccc(NC(=O)CN2C(=O)S/C(=C\c3ccc(-c4cccc(C(=O)O)c4C)o3)C2=O)cc1` the inhibition was 97.5% (active).
For `COc1ccc(-n2nc(C(=O)Nc3ccc(OC)c(OC)c3)c3c4ccccc4n(C)c3c2=O)cc1`, the inhibition was 94.9% (active).

Going from `O=C(CN1CCN(c2ccc(O)cc2)CC1)N1CCc2ccccc21` to `COc1ccccc1N1CCN(C2CCCN(Cc3cc(F)cc(F)c3)C2)CC1` (stereo not drawn), the inhibition rises from -16.5% to -2.1%.

Compared with `O=C(CCCN1C(=O)C(c2ccccc2)Oc2cccnc21)Nc1ccccc1Cl` (stereo not drawn), `CCOc1ccccc1NC(=O)c1cc(-c2ccncc2)nc2c(Cl)cccc12` is higher in inhibition: 4.6% for the first, 34.3% for the second.

Compared with `COc1c(C(=O)Nc2ccc3[nH]c(=O)[nH]c3c2)cc2ccccc2c1Br`, `O=C(Nc1ccc2nc3n(c(=O)c2c1)CCCC3)c1ccccc1F` is lower in inhibition: 13.6% for the first, -11.4% for the second.

Compared with `COc1ccccc1CCNC(=O)CNC(=O)c1ccc2ccccc2c1`, `O=C(CCC(=O)c1ccc(Cl)cc1)NCc1ccccc1` is higher in inhibition: -4.1% for the first, 3.5% for the second.

Compared with `COc1cc(CCNC(=O)c2ccccc2NC(=O)C2=C(C)OCCS2)cc(OC)c1OC`, `COc1cc(NC(=O)CN2CCN(c3ccccn3)CC2)cc(OC)c1OC` is higher in inhibition: -10.3% for the first, 6% for the second.

Going from `Cc1c(Cl)cccc1NC(=O)c1cccc(OC(F)F)c1` to `CCn1c(=O)n(CC)c2cc(N3CCCC3)c(NC(=O)c3cccc(OC)c3)cc21`, the inhibition falls from 29.2% to 0.2%.

Compared with `CC1CCCCN1CCCNC(=O)C1CCN(c2nnc(-n3cccc3)s2)CC1` (stereo not drawn), `CCC1CCCCN1CCCNC(=O)CN1C(=O)COc2ccc(S(=O)(=O)N3CCOCC3)cc21` (stereo not drawn) is higher in inhibition: -30.3% for the first, 1.2% for the second.

First: Cc1cccc(CSc2[nH]c(=O)ncc2C)c1
Second: CCCOc1ccc(Cn2c(=O)oc3ccc(C)cc32)cc1
The inhibition of the first is lower: 1% for the first, 7.7% for the second.

Going from `O=C(C1CCN(S(=O)(=O)c2cccs2)CC1)N1CCc2ccccc2C1` to `CCOc1ccccc1NC(=O)C1CCN(C(=O)c2cccs2)CC1`, the inhibition falls from -7.4% to -20.3%.

Going from `COc1ccc(NC(C)=O)cc1NC(=O)CSc1nnc(C2CCCCC2)n1N` to `COc1ccc(NC2CCCN(C(=O)c3ccc(CSC)o3)C2)cc1OC` (stereo not drawn), the inhibition rises from 0.2% to 20.5%.

Compared with `O=C(c1ccccc1)C1CCN(C(=O)c2ccc(Cl)cc2)CC1`, `CN(C)c1ccc(NC(=O)CN2C3CCCC2CC(NC(=O)c2ccccc2)C3)cc1` (stereo not drawn) is higher in inhibition: -17.9% for the first, -12.8% for the second.

First: COc1ccc(N(C(=O)CNC(=O)c2ccco2)C(C(=O)NC2CCCCC2)c2ccncc2)cc1 (stereo not drawn)
Second: Cc1ccc(C(C(=O)NC2CCCC2)N(Cc2ccc(F)cc2)C(=O)c2snc(C(N)=O)c2N)o1 (stereo not drawn)
The inhibition of the first is lower: -11% for the first, 10.6% for the second.

Compared with `O=[N+]([O-])c1cccc2c([As](=O)(O)O)cccc12`, `COc1ccc(-n2nc(C(=O)NCC3CCCO3)c3ccccc3c2=O)cc1` (stereo not drawn) is lower in inhibition: 0.9% for the first, -4% for the second.

Compared with `O=c1c2cnn(-c3ccc(F)cc3)c2ncn1Cc1cccnc1`, `Cc1ccc(-n2ncc3c2CCCC3NC(=O)CCc2cnccn2)cc1C` (stereo not drawn) is higher in inhibition: -6.2% for the first, -2.7% for the second.

Compared with `S=c1[nH]nc(-c2ccccc2)n1/N=C/c1c[nH]c2ccccc12`, `c1ccc(-c2nnsc2-c2ccccc2)cc1` is lower in inhibition: 1.6% for the first, -7.8% for the second.

Compared with `CCC1CCCCN1CCCNC(=O)c1ccc(CS(=O)(=O)c2ccccc2C)o1` (stereo not drawn), `CCN1CCN(CCCNC(=O)CS(=O)(=O)Cc2nc(-c3ccccc3C)oc2C)CC1` is lower in inhibition: -7.8% for the first, -9.5% for the second.

First: Cc1oc(-c2ccc(Cl)cc2)nc1CS(=O)CC(=O)NCCN1CCCCCC1 (stereo not drawn)
Second: Cc1ccc2c(c1)N(CC(=O)NCCCN1CCCCC1)C(=O)CO2
The inhibition of the first is lower: -27.9% for the first, 2.3% for the second.

Going from `CCOc1cc(C2Nc3ccccc3NC3=C2C(=O)CC(C)(C)C3)ccc1OC(C)=O` (stereo not drawn) to `COCCNC(=O)c1cccc(OC2CCN(C(C)COc3ccccc3)CC2)c1` (stereo not drawn), the inhibition falls from -4.7% to -14.8%.

Going from `Cc1ccc(NC(=O)COC(=O)c2nn(C)cc2Cl)cc1` to `COc1ccc(NC(=O)c2cn(CCC#N)nc2-c2ccc(OC)c(OC)c2)cc1`, the inhibition falls from -0.7% to -8.4%.

Compared with `COc1cccc(CNC(=O)CCNS(=O)(=O)c2ccc3c(c2)oc(=O)n3C)c1`, `Nc1ncc(Br)cc1S(=O)(=O)NCCC(=O)NCc1ccc(F)cc1` is higher in inhibition: -4.6% for the first, 4.1% for the second.

Going from `O=C(Cn1ccnc1)c1ccc(Cl)cc1` to `CCC(C)NC(=O)c1ccc(CSCc2ccc(Cl)cc2)o1` (stereo not drawn), the inhibition falls from 14.8% to -3.4%.

Compared with `CC1(C(=O)O)CCC(C(=O)NC2CCCCCC2)C1(C)C` (stereo not drawn), `CC(C)(C)SC(=O)C[C@@H]1NS(=O)(=O)OC2CCCCC21` (stereo partly drawn) is higher in inhibition: -1.3% for the first, 24.7% for the second.

Going from `CN(CCCNC(=O)c1ccccc1F)CCCNC(=O)c1ccccc1F` to `CC(=O)NC(Cc1ccc(F)cc1)C(=O)NC1CCN(S(=O)(=O)c2ccccc2)CC1` (stereo not drawn), the inhibition rises from 15.1% to 41%.

First: Cc1cc(C)c(S(=O)(=O)/N=C2/C=C(Sc3ncn[nH]3)C(=O)c3ccccc32)cc1C
Second: CN(C)C1(CNCC(O)c2ccccc2)CCCCC1 (stereo not drawn)
The inhibition of the first is higher: 15.8% for the first, 6.5% for the second.

First: COc1cc(CN2CCC(n3nccc3NC(=O)C3CCOC3)CC2)ccc1F (stereo not drawn)
Second: CN(CC1CCCN(CCc2ccc(F)cc2)C1)C(=O)CCC(N)=O (stereo not drawn)
The inhibition of the first is lower: -5.3% for the first, -4.8% for the second.
